PubChem BioAssay (NCI)
About 79,000 compounds went through this panel and 15% of them were active in at least one assay; those are over-represented in the sample as a whole. Active and inactive are the calls of the source. Rule as the data show it: active = growth inhibition above about 70%; inactive = the rest.

Legend:
[1] = NCI Yeast Anticancer Drug Screen. Data for the mec2-1 strain (AID 157); conditions: S. cerevisiae mec2-1 strain, active compounds read high
Outline: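 Each compound was tested on mec2-1 yeast, a strain altered in DNA damage repair or cell cycle control. Growth inhibition is reported relative to vehicle.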

[2] = NCI Yeast Anticancer Drug Screen. Data for the sgs1 mgt1 strain (AID 161);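 also: 0% = growth of cultures given vehicle only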; conditions: S. cerevisiae sgs1 mgt1 strain, active compounds read high
Outline: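 Test agents were incubated with a DNA-repair-mutant yeast strain. Growth was then read and compared against vehicle-treated controls.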

[3] = NCI Yeast Anticancer Drug Screen. Data for the CLN2oe strain (AID 163);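 also: 0% = growth of vehicle-only control cultures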; conditions: S. cerevisiae CLN2oe strain, active compounds read high
Outline: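 First, the altered yeast strain was treated with each compound; second, its growth was measured; finally, inhibition was derived by comparison with vehicle controls.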

[4] = NCI Yeast Anticancer Drug Screen. Data for the cln2 rad14 strain (AID 165);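 also: 0% = growth equal to vehicle treated cultures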; conditions: S. cerevisiae cln2 rad14 strain, active compounds read high
Outline: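 Test compounds were added to cln2 rad14 yeast cultures; inhibition of growth was then determined by comparison with vehicle treatment.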

[5] = NCI Yeast Anticancer Drug Screen. Data for the bub3 strain (AID 167); conditions: S. cerevisiae bub3 mutant strain, active compounds read high
Outline: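 Screening used yeast with an engineered genetic alteration affecting cell cycle control. Compound-exposed cultures were compared with vehicle cultures, and reduced growth was taken as inhibition.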

[6] = NCI Yeast Anticancer Drug Screen. Data for the wt2 strain (AID 169);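 also: 0% = growth of vehicle-treated yeast cultures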; conditions: S. cerevisiae wt2 strain growth inhibition, active compounds read high
Outline: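 The panel's yeast strains carry defined changes in DNA repair or cell cycle genes. Each strain is grown with compound, and growth loss is scored relative to vehicle.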

[7] = NCI Yeast Anticancer Drug Screen. Data for the mlh1 strain (AID 171);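 also: 0% = growth of vehicle-treated control cultures of the same strain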; conditions: S. cerevisiae mlh1 strain growth inhibition, active compounds read high
Outline: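 Inhibition values reflect reduced yeast growth in the presence of compound, referenced to vehicle controls, using a strain chosen for its alteration in DNA repair or cell cycle control.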

[8] = NCI Yeast Anticancer Drug Screen. Data for the sgs1 strain (AID 173);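 also: 0% = growth of vehicle-only control cultures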; conditions: S. cerevisiae sgs1 mutant, active compounds read high
Outline: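 Vehicle-treated cultures served as reference for growth inhibition of a yeast strain altered in DNA damage repair or cell cycle control after compound exposure.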

[9] = NCI Yeast Anticancer Drug Screen. Data for the mlh1 rad18 strain (AID 175); conditions: S. cerevisiae mlh1 rad18 strain growth inhibition, active compounds read high
Outline: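 Inhibition values reflect reduced growth of mutant yeast versus vehicle-treated controls following compound exposure; the mutations affect DNA damage repair.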

[10] = NCI Yeast Anticancer Drug Screen. Data for the rad18 strain (AID 177); conditions: S. cerevisiae rad18 mutant growth inhibition, active compounds read high
Outline: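 Steps: expose repair-mutant yeast to compound; measure growth; express as inhibition relative to vehicle control.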

[11] = NCI Yeast Anticancer Drug Screen. Data for the wt1 strain (AID 149);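 also: 0% = growth of vehicle-treated wt1 cultures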; conditions: S. cerevisiae wt1 strain (SPY 50644) growth inhibition, active compounds read high
Outline: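 Using yeast strain wt1, compound-induced growth inhibition was determined against vehicle-treated cultures.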

[12] = NCI Yeast Anticancer Drug Screen. Data for the rad50EPP+ strain (AID 151);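 also: 0% = growth of vehicle-treated control cultures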; conditions: S. cerevisiae rad50 mutant strain, active compounds read high
Outline: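 Genetically defined yeast (rad50EPP+, DNA damage repair alteration) is grown with compound, and inhibition of growth is expressed relative to vehicle-treated controls.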

[13] = NCI Yeast Anticancer Drug Screen. Data for the mgt1 strain (AID 153); conditions: S. cerevisiae mgt1 mutant growth inhibition, active compounds read high
Outline: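 In the mgt1 strain, test compounds were added and growth inhibition was determined relative to vehicle-treated controls.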

[14] = NCI Yeast Anticancer Drug Screen. Data for the rad50 strain (AID 155);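 also: 0% = growth of vehicle-only cultures of the same strain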; conditions: S. cerevisiae rad50 strain growth inhibition, active compounds read high
Outline: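 Relative growth inhibition (compound vs vehicle) was measured in yeast with a defined repair-gene alteration.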

[15] = NCI Yeast Anticancer Drug Screen. Data for the rad14 strain (AID 159);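 also: 0% = growth of vehicle-treated control cultures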; conditions: S. cerevisiae rad14 strain growth inhibition, active compounds read high
Outline: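 Screen for anticancer potential: a yeast strain altered in DNA damage repair is grown with compound, and reduced growth is quantified against vehicle controls.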

[16] = at 5.0 µM (retest, dose inferred, filed as 0.5)
[17] = at 50.0 µM (retest, dose inferred, filed as 5.0)

Measured: growth inhibition

COC(=O)C(F)C(Br)C(=O)OC (stereo unspecified)
inactive: [2]; [16] 8% | [2]; [17] 12% | [3]; at 1.2 µM 43% | [4]; [16] 5% | [4]; [17] -42% | [5]; at 1.2 µM 64% | [5]; [16] 11% | [5]; [17] -21% | [6]; at 1.2 µM 55% | [7]; at 1.2 µM 66% | [8]; at 1.2 µM 48% | [10]; at 1.2 µM 29%
active: [1]; at 100.0 µM 99% | [2]; at 50.0 µM 92.5% | [3]; at 3.7 µM 91% | [3]; at 11.0 µM 97% | [3]; at 33.0 µM 98% | [3]; at 100.0 µM 100% | [4]; at 50.0 µM 84.2% | [5]; at 3.7 µM 94% | [5]; at 11.0 µM 98% | [5]; at 33.0 µM 99% | [5]; at 50.0 µM 91.4% | [5]; at 100.0 µM 97% | [6]; at 3.7 µM 95% | [6]; at 11.0 µM 98% | [6]; at 33.0 µM 99% | [6]; at 100.0 µM 100% | [7]; at 3.7 µM 96% | [7]; at 11.0 µM 98% | [7]; at 33.0 µM 99% | [7]; at 100.0 µM 99% | [8]; at 3.7 µM 95% | [8]; at 11.0 µM 98% | [8]; at 33.0 µM 99% | [8]; at 100.0 µM 99% | [9]; [16] 94% | [9]; [17] 98% | [9]; at 50.0 µM 90% | [10]; at 3.7 µM 88% | [10]; at 11.0 µM 98% | [10]; at 33.0 µM 92% | [10]; at 100.0 µM 98%

CC12CCC(C1)C(C)(C)C2OC(=O)c1ccccc1N (stereo unspecified)
active: [5]; [17] 80% | [5]; at 100.0 µM 79% | [9]; [17] 82%
inactive: [11]; at 1.2 µM -1% | [11]; at 3.7 µM -1% | [11]; at 11.0 µM -4% | [11]; at 33.0 µM -13% | [11]; at 100.0 µM 14% | [12]; at 1.2 µM 6% | [12]; at 3.7 µM 5% | [12]; at 11.0 µM 0% | [12]; at 33.0 µM 7% | [12]; at 100.0 µM 1% | [13]; at 1.2 µM -3% | [13]; at 3.7 µM 0% | [13]; at 11.0 µM -5% | [13]; at 33.0 µM -9% | [13]; at 100.0 µM 5% | [14]; at 1.2 µM 9% | [14]; at 3.7 µM 6% | [14]; [16] -6% | [14]; at 11.0 µM 7% | [14]; at 33.0 µM 30% | [14]; [17] 50% | [14]; at 50.0 µM -5.6% | [14]; at 100.0 µM 61% | [1]; at 1.2 µM -1% | [1]; at 3.7 µM -2% | [1]; [16] -26% | [1]; at 11.0 µM -6% | [1]; at 33.0 µM 1% | [1]; [17] -26% | [1]; at 50.0 µM 2.7% | [1]; at 100.0 µM 39% | [15]; at 1.2 µM 7% | [15]; at 3.7 µM 2% | [15]; at 11.0 µM -6% | [15]; at 33.0 µM 4% | [15]; at 100.0 µM 17% | [2]; [16] -5% | [2]; [17] 56% | [2]; at 50.0 µM 10.8% | [3]; at 1.2 µM -1% | [3]; at 3.7 µM -2% | [3]; at 11.0 µM -3% | [3]; at 33.0 µM 14% | [3]; at 100.0 µM 61% | [4]; [16] -2% | [4]; [17] 32% | [4]; at 50.0 µM -8.95% | [5]; at 1.2 µM 0% | [5]; at 3.7 µM 3% | [5]; [16] 12% | [5]; at 11.0 µM 9% | [5]; at 33.0 µM 23% | [5]; at 50.0 µM 18% | [7]; at 1.2 µM 2% | [7]; at 3.7 µM -1% | [7]; at 11.0 µM -5% | [7]; at 33.0 µM 11% | [7]; at 100.0 µM 38% | [8]; at 1.2 µM -11% | [8]; at 3.7 µM 0% | [8]; at 11.0 µM -24% | [8]; at 33.0 µM -10% | [8]; at 100.0 µM 36% | [9]; [16] 14% | [9]; at 50.0 µM -2.55% | [10]; at 1.2 µM 3% | [10]; at 3.7 µM 5% | [10]; at 11.0 µM 4% | [10]; at 33.0 µM 9% | [10]; at 100.0 µM 54%
